TRPV1 potentiator – enhances activation of the human vanilloid receptor TRPV1 | potentiation, % at 8.33 µM | TRPV1-expressing cells, Fluo-8 calcium influx, capsaicin EC20 potentiation | 320,000 compounds, 0.02% hits; in the data active = potentiation above about 80%; inconclusive = between about 30% and that limit
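TRPV1-expressing cells were cultured overnight at 35.5C and loaded with Fluo-8 calcium dye for 40 to 90 min at room temperature. After a 10 s baseline, compound was added and calcium influx was read kinetically for 3 min (ex 480/em 520 nm).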
CXXC DNA block – inhibitors of human MLL CXXC domain-DNA interaction | Q03164 | MLL-CXXC / FITC-HOXA9 DNA fluorescence polarization | Potency, µM (highest dose often 115 µM), hits mostly inhibitors | 290,000 compounds, 0.037% hits | AID 2662; active = well fitted inhibition curve with a large enough effect in the polarisation, with a control signal flat, not every such curve was filed as active; inconclusive = small, poorly fitted or top-dose-only effect, or effect the other way, or a change in a side signal; inactive = no such curve, though single readings can be large or run the other way; the % refers to the polarisation
Target sequence (Q03164 whole entry, looked up, the tested form may be a part): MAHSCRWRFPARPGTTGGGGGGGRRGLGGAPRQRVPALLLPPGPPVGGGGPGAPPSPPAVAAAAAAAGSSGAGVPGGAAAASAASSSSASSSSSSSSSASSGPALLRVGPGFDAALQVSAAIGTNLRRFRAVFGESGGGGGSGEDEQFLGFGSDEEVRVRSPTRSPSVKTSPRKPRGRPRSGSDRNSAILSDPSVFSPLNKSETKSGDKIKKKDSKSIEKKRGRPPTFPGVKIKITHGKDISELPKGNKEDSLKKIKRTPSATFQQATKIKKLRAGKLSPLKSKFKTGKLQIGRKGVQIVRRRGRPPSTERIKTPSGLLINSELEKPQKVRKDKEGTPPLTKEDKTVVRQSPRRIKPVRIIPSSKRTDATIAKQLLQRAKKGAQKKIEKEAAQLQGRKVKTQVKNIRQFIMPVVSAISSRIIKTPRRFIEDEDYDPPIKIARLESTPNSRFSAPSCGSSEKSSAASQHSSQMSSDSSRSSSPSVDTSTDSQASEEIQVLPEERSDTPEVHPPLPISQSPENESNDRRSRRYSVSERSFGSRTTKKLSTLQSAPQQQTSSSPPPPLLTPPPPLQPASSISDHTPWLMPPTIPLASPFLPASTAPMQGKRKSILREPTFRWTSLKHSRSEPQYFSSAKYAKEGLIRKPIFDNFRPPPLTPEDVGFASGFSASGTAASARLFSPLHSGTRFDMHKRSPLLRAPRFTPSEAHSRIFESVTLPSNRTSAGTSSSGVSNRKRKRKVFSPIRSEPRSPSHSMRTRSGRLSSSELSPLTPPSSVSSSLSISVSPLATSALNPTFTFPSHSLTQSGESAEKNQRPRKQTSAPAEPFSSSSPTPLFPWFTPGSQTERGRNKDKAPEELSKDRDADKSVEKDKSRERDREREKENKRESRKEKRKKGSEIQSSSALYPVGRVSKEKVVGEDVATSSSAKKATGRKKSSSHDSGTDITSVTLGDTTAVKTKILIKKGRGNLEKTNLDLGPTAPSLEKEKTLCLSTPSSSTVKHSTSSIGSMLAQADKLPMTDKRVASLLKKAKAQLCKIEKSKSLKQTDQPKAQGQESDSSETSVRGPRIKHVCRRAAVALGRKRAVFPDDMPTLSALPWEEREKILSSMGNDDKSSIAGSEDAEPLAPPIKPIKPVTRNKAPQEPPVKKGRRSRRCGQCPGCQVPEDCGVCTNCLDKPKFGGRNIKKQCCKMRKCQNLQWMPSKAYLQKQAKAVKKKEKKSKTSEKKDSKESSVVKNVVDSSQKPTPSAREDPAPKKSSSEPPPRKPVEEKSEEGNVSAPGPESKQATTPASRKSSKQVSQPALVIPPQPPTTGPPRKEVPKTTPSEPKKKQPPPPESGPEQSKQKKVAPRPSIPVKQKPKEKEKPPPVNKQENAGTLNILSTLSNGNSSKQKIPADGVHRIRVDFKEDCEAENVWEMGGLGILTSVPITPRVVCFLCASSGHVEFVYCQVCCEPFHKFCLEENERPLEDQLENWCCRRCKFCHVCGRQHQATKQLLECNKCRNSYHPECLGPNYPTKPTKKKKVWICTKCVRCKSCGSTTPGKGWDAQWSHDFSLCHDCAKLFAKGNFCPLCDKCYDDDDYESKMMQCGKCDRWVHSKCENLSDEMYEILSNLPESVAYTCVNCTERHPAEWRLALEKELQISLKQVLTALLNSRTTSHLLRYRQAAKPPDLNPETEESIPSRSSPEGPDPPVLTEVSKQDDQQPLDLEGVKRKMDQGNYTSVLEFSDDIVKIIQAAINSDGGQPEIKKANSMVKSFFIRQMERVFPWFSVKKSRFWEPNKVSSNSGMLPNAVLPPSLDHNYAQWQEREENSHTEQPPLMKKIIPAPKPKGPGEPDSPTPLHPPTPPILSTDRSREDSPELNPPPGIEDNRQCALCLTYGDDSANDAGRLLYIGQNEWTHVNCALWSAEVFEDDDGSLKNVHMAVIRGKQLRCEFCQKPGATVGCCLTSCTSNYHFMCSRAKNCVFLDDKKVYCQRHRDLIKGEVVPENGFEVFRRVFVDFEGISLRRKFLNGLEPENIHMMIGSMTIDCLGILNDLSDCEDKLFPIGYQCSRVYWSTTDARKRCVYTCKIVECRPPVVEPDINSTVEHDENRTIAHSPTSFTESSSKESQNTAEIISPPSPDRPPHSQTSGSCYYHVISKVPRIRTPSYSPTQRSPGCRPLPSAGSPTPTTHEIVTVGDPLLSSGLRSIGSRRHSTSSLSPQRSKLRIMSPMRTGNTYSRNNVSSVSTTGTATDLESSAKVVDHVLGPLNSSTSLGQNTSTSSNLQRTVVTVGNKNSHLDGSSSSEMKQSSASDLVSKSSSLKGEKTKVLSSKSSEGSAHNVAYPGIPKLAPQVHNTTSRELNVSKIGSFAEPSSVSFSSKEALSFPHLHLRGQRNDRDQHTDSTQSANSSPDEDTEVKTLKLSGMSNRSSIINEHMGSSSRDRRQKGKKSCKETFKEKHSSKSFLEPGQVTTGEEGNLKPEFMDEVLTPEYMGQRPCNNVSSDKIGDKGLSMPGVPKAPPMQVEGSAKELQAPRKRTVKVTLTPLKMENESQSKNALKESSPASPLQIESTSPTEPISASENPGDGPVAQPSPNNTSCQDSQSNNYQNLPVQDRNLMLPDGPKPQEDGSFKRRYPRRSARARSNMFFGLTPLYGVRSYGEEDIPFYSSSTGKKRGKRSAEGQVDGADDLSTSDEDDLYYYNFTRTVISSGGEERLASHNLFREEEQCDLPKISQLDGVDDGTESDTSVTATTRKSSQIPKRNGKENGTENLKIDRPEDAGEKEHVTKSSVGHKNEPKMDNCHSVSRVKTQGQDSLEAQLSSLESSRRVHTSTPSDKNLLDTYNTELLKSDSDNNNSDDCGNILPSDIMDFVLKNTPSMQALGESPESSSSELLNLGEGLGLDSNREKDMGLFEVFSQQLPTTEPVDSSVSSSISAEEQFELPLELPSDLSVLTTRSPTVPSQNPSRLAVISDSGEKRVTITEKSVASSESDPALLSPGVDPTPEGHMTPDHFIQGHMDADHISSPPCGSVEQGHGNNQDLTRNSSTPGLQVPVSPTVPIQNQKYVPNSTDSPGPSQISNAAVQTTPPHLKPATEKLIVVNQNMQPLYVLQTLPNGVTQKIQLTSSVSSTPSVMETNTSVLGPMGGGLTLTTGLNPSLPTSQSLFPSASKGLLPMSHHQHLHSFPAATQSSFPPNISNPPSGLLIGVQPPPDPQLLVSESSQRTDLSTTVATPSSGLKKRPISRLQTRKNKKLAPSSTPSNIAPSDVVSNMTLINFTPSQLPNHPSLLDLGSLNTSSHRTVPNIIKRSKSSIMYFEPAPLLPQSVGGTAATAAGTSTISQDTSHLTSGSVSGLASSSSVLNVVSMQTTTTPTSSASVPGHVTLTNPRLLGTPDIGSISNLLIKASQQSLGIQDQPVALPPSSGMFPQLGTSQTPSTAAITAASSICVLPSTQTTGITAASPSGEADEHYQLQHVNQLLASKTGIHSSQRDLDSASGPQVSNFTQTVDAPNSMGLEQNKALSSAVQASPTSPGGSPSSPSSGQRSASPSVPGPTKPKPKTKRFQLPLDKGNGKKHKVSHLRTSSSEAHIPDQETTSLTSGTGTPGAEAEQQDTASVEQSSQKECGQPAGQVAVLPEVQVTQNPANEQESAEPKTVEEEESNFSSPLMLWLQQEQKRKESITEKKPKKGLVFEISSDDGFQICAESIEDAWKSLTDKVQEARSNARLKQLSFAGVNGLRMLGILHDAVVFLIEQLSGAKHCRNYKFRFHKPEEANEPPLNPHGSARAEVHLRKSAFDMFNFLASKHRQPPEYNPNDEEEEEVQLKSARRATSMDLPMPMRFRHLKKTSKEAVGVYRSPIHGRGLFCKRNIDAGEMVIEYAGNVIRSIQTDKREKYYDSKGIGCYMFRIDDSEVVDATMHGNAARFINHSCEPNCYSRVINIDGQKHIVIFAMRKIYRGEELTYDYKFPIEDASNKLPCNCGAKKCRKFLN
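Fluorescence polarization: 7 uM MLL-CXXC (stock) preincubated 5 min with compounds, then 50 nM fluorescein-HOX-A9 DNA (stock) added; 30 min ambient. Buffer 50 mM Tris-HCl pH 7.5, 50 mM NaCl, 1 mM DTT, 0.05% BSA.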
TRPV1 agonist – agonists of human vanilloid receptor 1 (TRPV1); Q8NER1; TRPV1-expressing cells, Fluo-8 calcium influx, agonist mode; activation, % at 8.33 µM; 320,000 compounds, 0.19% hits; in the data active = activation above about 80%; inconclusive = between about 30% and that limit
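TRPV1-expressing cells were cultured overnight at 35.5C and loaded with Fluo-8 calcium dye for 40 to 90 min at room temperature. After a 10 s baseline, compound was added and calcium influx was read kinetically for 3 min (ex 480/em 520 nm).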
Menin-MLL TR inh – inhibitors of human menin-MLL interaction, mutant MLL peptide | O00255 | Menin + Texas Red MLL mutant peptide, fluorescence polarization | Potency, µM (doses to about 61.6 µM), usual class: inhibitors | 270,000 compounds, 0.23% hits | AID 1768; active = well fitted inhibition curve with a large enough effect in the polarisation, with a control signal flat, not every such curve was filed as active; inconclusive = small, poorly fitted or top-dose-only effect, or effect the other way, or a change in a side signal; inactive = no such curve, though single readings can be large or run the other way; the % refers to the polarisation
Menin-MLL FL inh – menin-MLL binding inhibition, fluorescein peptide; Fluorescence polarization, fluorescein-MLL peptide displacement from menin; FP activity change, % at 61.4 µM; 290,000 tested, under 10 active; AID 1766; active = well fitted curve in the direction sought with a large enough effect in the polarisation, not every such curve was filed as active; inconclusive = small, poorly fitted or top-dose-only effect, or effect the other way, or a change in a side signal; inactive = no such curve, though single readings can be large or run the other way; the % refers to the polarisation
Numbers stand for hits; n = inactive; u = inconclusive; x = no result given; [ ] = remark or other dose. Shown are actives, neighbours in structure and some others; about 0.32% of the full set was active somewhere.

SMILES	TRPV1 potentiator	CXXC DNA block	TRPV1 agonist	Menin-MLL TR inh	Menin-MLL FL inh
CCCCc1ccc(NC(=S)N2CCC(O)CC2)cc1	n	n	85.2	n	n
C/C=C(/C)C(=O)O[C@H]1C[C@@]2(C)O[C@H]2[C@@H](OC(C)=O)C2(C)CC[C@@](O)(C(C)C)C12 (some centres not stated)	x	x	x	n	n
Cc1ccn2c(Nc3ccc4c(c3)OCO4)c(-c3ccccn3)nc2c1	n	u	n	35.5µM	u
CC(C)OC(=O)c1cn(Cc2c(F)cccc2F)c2sc(-c3ccc(NC(=O)C(C)C)cc3)c(CN(C)Cc3ccccc3)c2c1=O	x	x	x	u	n
O=C(O)C1NCCN(C(=O)c2ccc3c(ccc4ccccc43)c2)C1C(=O)O (configuration not stated)	x	x	x	n	n
CCOC(=O)c1c(NC(=O)COC(=O)c2cnc(C)cn2)sc(C(=O)N(C)C)c1C	n	x	n	x	x
CC1CC(C)CN(C(=O)c2cc(S(=O)(=O)N3CCCCC3)ccc2Cl)C1 (configuration not stated)	n	x	104	x	x
O=C(N/C=C/c1ccccc1)c1ccccc1	n	x	83.1	x	x
NC(=O)C1CC2(NC(=O)NC2=O)c2cc(F)ccc2O1 (configuration not stated)	x	n	x	n	n
CC(C)(CCCCCCCCCCC(C)(C)CC(=O)O)CC(=O)O	x	x	x	n	n
CCCn1c(SC(C)C(=O)N2CCOCC2)nc2ccc(Br)cc2c1=O (configuration not stated)	n	x	83	x	x
Cc1cccc(-c2noc(CCC(=O)Nc3ccc(C(N)=O)cc3)n2)c1	n	n	81	x	n
O=C(CCCOc1ccc(Cl)cc1)N1CCCCC1	n	n	90	n	n
O=C(CSCc1ccccc1F)NCc1ccc(F)cc1	n	n	u	n	n
COc1ccc(NC2c3ccccc3C(=O)N2Cc2ccc3c(c2)OCO3)cc1 (configuration not stated)	n	n	102	x	n
Cc1cccc(N2CCN(CC(=O)NCc3ccc(Cl)cc3)CC2)c1C	n	n	83	n	n
O=C(CCSCc1ccccc1F)NCc1ccc(F)cc1	n	n	82	n	n
COc1ccc(-c2cc(=O)c3cc(F)ccc3[nH]2)cc1	n	n	n	u	u
CC(C)c1cc(C(C)C)c(S(=O)(=O)Nc2cccc3cccnc23)c(C(C)C)c1	x	x	x	n	n
CC[C@H](C)[C@H](NC(=O)[C@@H]1CCCN1C(=O)[C@H](Cc1cnc[nH]1)NC(=O)[C@@H](NC(=O)[C@H](Cc1ccc(O)cc1)NC(=O)[C@@H](NC(=O)[C@H](CCCN=C(N)N)NC(=O)CNC)C(C)C)[C@@H](C)CC)C(=O)O	x	x	x	n	n
Cn1sc(=O)n(Cc2ccccc2)c1=O	x	x	x	n	n
Oc1ccc2ccccc2c1-c1sc(Nc2ccccc2)n[n+]1-c1ccc(F)cc1	n	u	n	16µM	u
CCOc1ccc(CNC(=O)CCSCc2ccccc2F)cc1OC	n	n	104	n	n
CC(=O)c1ccc(OCc2cc(C(=O)N(C)C3CCOC3)no2)cc1 (configuration not stated)	u	n	n	x	x
O=C(NCCNC(=O)c1ccccc1)c1ccccc1	n	n	n	x	n
SMILES	TRPV1 potentiator	CXXC DNA block	TRPV1 agonist	Menin-MLL TR inh	Menin-MLL FL inh
O=S(=O)(Nc1cc(O)cc2cccnc12)c1ccc(Br)s1	x	x	x	u	n
CCc1c2c(nc3ccc(OC(=O)N4CCC(N5CCCCC5)CC4)cc13)-c1cc3c(c(=O)n1C2)COC(=O)C3(O)CC (configuration not stated)	x	x	x	n	n
CN1C(=O)/C(=C/c2cccc(Cl)c2)Sc2ccc(C(=O)NCc3cccnc3)cc21	82	n	n	n	n
S=C(Nc1ccccc1Cl)N(Cc1ccccc1)Cc1ccccn1	132.2	n	n	n	n
Nn1c(Cc2ccccc2)nc2cc(Cl)ccc2c1=O	95.0	n	n	n	n
O=C1OC(c2ccccc2)=C/C1=C/N1CCCCC1	n	n	81	n	n
COc1cc2[nH]c(C(=O)Nc3ccc(F)cc3)cc2c(OC)c1OC	n	n	86.1	n	n
COC(=O)CCCC1=CC2=C(c3ccccc3)C(=O)C(C)(OC(=O)C3CCCC3)C(=O)C2=CN1CCCOC(C)C (configuration not stated)	x	x	x	u	n[11.7 µM]
Nc1ccccc1S(=O)(=O)Nc1cccc2cccnc12	x	x	x	u	n
COc1ccc(-n2c(SC(C)C(=O)N3CCOCC3)nc3ccccc3c2=O)cc1 (configuration not stated)	n	n	u	x	x
Nc1nonc1-c1nc2ccccc2n1CC(=O)N/N=C\c1ccc(-c2ccc(Cl)cc2)o1	n	n	n	10µM	n
COc1ccc(C2=Nn3c(nnc3-c3cccc(OC)c3OC)SC2)c(OC)c1	x	x	x	u	n
N#C/C(=C\c1ccc(OCc2ccccc2)cc1)C(=O)Nc1ccc(C(=O)O)cc1	n	n	n	u	n
CCC(=O)NC(c1ccc(OC)cc1)c1cc(Cl)c2cccnc2c1O (configuration not stated)	n	n	84.3	n	n
CC1CCCN(c2ccc(C(=O)Nc3cccnc3)cc2[N+](=O)[O-])C1 (configuration not stated)	n	n	87.3	n	n
COc1ccc(CCNC(=O)CCSCc2ccccc2F)cc1OC	n	n	u	n	n
CC(=O)Nc1ccc(N2CCCC(C)C2)c([N+](=O)[O-])c1 (configuration not stated)	n	n	n	n	n
CC(=O)Nc1cccc(C(=O)/C=C/c2ccc(N(C)C)cc2)c1	n	u	80	n	x
CCOC(=O)c1c(NC(=O)COC(=O)c2ccccn2)sc(C(=O)N(C)C)c1C	103	x	n	x	x
Cc1ccc(-n2nc(C)c3c(C)c(CCC(=O)NCc4ccccc4)c(C)nc32)cc1	n	n	81.8	n	n
O=C(O)c1ccc2cc(-c3ccc(O)c(C45CC6CC(CC(C6)C4)C5)c3)ccc2c1	x	x	x	u	n
COc1ccc(-c2cc(=O)c3ccc(F)cc3[nH]2)cc1	x	x	x	50µM	n
Cc1ccc(N2C(=O)C3N=NN(CC(=O)N4N=C(c5ccccc5)CC4c4ccccc4)C3C2=O)cc1 (configuration not stated)	83.6	n	n	u	n
Cc1cc(OCc2cc(C(=O)N(C)C3CCOC3)no2)cc(C)c1Cl (configuration not stated)	n	n	83	x	x
CC1CC(C)CN(C(=O)c2ccc(S(=O)(=O)N3CCCCC3)cc2)C1 (configuration not stated)	n	n	u	x	x
SMILES	TRPV1 potentiator	CXXC DNA block	TRPV1 agonist	Menin-MLL TR inh	Menin-MLL FL inh
CN1CCc2c(sc(N)c2C(=O)O)C1	n	n	n	n	n
CCOCc1c(C(=O)Nc2ccc(OC)nc2)oc2ccccc12	n	n	90.4	n	u
CCCCOC(=O)CSc1nc(N)c(C#N)c(-c2ccc(OCC)cc2)c1C#N	n	n	n	u	n
CC(C)(C)c1csc(NC(=O)c2ccccc2O)n1	n	n	n	n	n
O=C(NCc1ccccc1)[C@@H]1C[C@H]1[C@@H](NP(=O)(c1ccccc1)c1ccccc1)c1ccccc1	n	n	90.7	n	n
Cc1nc2c(c(C)nn2-c2ccccc2)c(C)c1CCC(=O)NCCCOC(C)C	n	n	n	n	n
